Shown is part of a subset that was picked to be rich in hits.
B2AR arrestin ag: beta-arrestin recruitment by human beta2-adrenergic receptor ligands | P07550 | HTLA Tango cells, beta-arrestin recruitment, luciferase luminescence, 18 h | Potency, µM (titrated, usually from 46.1 µM), actives largely listed as activators | 44,000 tested, under 10 active | AID 1347077;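 also: potency is read from the fitted curve at half-maximal effect; 0% = DMSO and full agonism = EC100 isoproterenol or metaproterenol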
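Receptor–beta-arrestin recruitment read by tTA-responsive luciferase: compound titrations (up to 46 µM) incubated 18 h with Tango cells, then luminescent substrate 15 min at room temperature. Concentration-response fits classified by r2, efficacy and activity.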
PTAP-TSG101 blk: inhibitors of HIV-1 PTAP binding to human TSG101, validation; Q99816; Fluorescence polarization, FITC-PTAP peptide/Tsg101, 20 min; Potency, µM (series often up to 115 µM), usual class: inhibitors; 44,000 tested, under 10 active; AID 1347069; also: potency is read from the fitted curve at half-maximal effect; 0% is about no effect
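Read-out is FITC fluorescence polarization. Compounds were added to Tsg101 binding domain (10 uM final), then FITC-PTAP peptide (50 nM final), 20 min at r.t. Total S+P intensity flags fluorescent compounds.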
GALK inhibitor: inhibitors of human galactokinase (GALK); P51570; recombinant GALK, Kinase-Glo ATP luminescence, 1 h; Potency, µM (series often up to 57.5 µM), inactives show top-dose activity, negative = inhibition, usual class: inhibitors; 44,000 tested, under 10 active; AID 1347072;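 also: plate controls were full GALK reaction for no effect and reaction lacking GALK for full effect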
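Human GALK (5 nM) was incubated with 35 uM ATP and 100 uM galactose in 20 mM HEPES pH 8.0 with MgCl2, NaCl, DTT and BSA for 1 h at room temperature. Remaining ATP was measured by Kinase-Glo Plus luminescence.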
GALC G270D act: enhancers of human galactocerebrosidase G270D mutant activity in cells; P54803; 145M-Twi-hGALC-G270D cells (Twitcher mouse brain line with human GALC G270D), HMU-beta-Gal fluorescence, 48 h; Potency, µM (titrated, usually from 57.5 µM), usual class: activators; hit rate 0.1% among 45,000; AID 1159614; also: potency is read from the fitted curve at half-maximal effect; 0% is about no effect; nearly all actives have a fitted effect of over 65% in size
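Fluorescence readout: HMU-β-gal cleavage by mutant GALC (0.1 mM final, citrate/phosphate pH 5.2 with 1 mg/mL taurocholate), stopped with carbonate/bicarbonate plus Triton X-100. Cells: murine Twitcher 145M-Twi expressing human G270D GALC; qHTS for activators.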
NTMT1 inh: blocks human N-terminal methyltransferase 1 activity; Q9BV86; NTMT1 MTase-Glo SAH luminescence, purified enzyme; hit rate 2.5% among 59,000; Potency, µM (titrated, usually from 114 µM), without a hit: top-dose activity change, negative = inhibition, hits mostly inhibitors; AID 1645870;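 also: potency is read from the fitted curve at half-maximal effect; plate controls were DMSO vehicle for no effect and no enzyme for full effect; nearly all actives have a fitted effect of over 65% in size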
FH mod: Identification of activators of human fumarate hydratase by quantitative high-throughput screening | Fumarate hydratase, mitochondrial (Homo sapiens), P07954 | FH coupled MDH/diaphorase resazurin fluorescence, 15 min | Potency, µM (doses to about 79.9 µM), for the others: top-dose activity change, negative = inhibition, usual class: inhibitors | hit rate 0.22% among 54,000 | AID 1347055, 2019; also: potency is read from the fitted curve at half-maximal effect; % is scaled to controls: 0 for no effect and ±100 for the full control effect; the screen sought activators but most active calls are inhibition curves; nearly all actives have a fitted effect of over 45% in size
Target sequence (P07954 whole entry, looked up): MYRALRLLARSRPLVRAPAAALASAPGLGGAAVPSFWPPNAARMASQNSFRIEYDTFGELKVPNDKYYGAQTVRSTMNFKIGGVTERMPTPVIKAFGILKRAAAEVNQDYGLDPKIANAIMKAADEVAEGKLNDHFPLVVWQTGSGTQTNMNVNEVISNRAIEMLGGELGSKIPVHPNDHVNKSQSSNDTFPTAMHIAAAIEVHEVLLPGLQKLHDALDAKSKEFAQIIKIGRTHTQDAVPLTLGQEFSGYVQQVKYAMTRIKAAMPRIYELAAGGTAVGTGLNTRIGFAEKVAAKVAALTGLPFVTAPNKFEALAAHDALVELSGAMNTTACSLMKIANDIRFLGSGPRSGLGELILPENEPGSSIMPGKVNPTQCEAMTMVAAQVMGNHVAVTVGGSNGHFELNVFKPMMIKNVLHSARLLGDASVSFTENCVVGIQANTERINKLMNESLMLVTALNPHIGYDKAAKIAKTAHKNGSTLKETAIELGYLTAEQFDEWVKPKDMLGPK
Active calls of the source: *; i = inactive; ? = inconclusive; / = not tested or not shown; ! = a repeat was not active; [ ] = remark or other dose. Calls follow the shape of the dose curve; as a rule, active = well fitted curve in the direction sought with a large enough effect; inconclusive = small, poorly fitted or top-dose-only effect, or another doubt; inactive = no such curve, though single readings can be large; an effect the other way counts as inactive or inconclusive.

SMILES	B2AR arrestin ag	PTAP-TSG101 blk	GALK inhibitor	GALC G270D act	NTMT1 inh	FH mod
CC(=O)[O][Hg][c]1ccccc1	/	/	/	i	2.82µM*	-10.6%[53.3 µM]
O=C(O)COc1ccccc1	/	/	/	i	25.5%[57.5 µM]	-3.2%[53.3 µM]
O=C(O)C(=O)c1cn(Cc2ccccc2)c2ccc(-c3ccc(OC(F)(F)F)cc3)cc12	/	/	/	/	39.8µM*!	-13.2%
C[N+](C)(C)CCOC(=O)C(O)(c1ccccc1)c1ccccc1	/	/	/	i	15.8µM*	2.8%[53.3 µM]
CC(=O)O[C@@H]1[C@H]2CC[C@H]3[C@@](C)(O)[C@@H]4C[C@H](O)C(C)(C)[C@@]4(O)[C@H](O)C[C@@]13C[C@@]2(C)O	/	/	/	/	11.5%[29.8 µM]	-3.3%[53.3 µM]
c1ccc(CN2CCNCC2)cc1	/	/	/	i	100µM*	30.9%[162 µM]
Cc1cccc(C)c1OP(=O)(OCc1c(-c2ccccc2)no[n+]1[O-])Oc1c(C)cccc1C	/	/	/	/	4.9%	/
c1ccc(N2CCNCC2)cc1	/	/	/	i	24.5%[57.5 µM]	1.1%[53.3 µM]
CC(=O)OC[C@H]1O[C@@H]([S-])[C@H](OC(C)=O)[C@@H](OC(C)=O)[C@@H]1OC(C)=O.CC[PH+](CC)CC.[Au]	/	/	/	/	10µM*	/
O=S(=O)(O)C(F)(F)C(F)(F)C(F)(F)C(F)(F)C(F)(F)C(F)(F)C(F)(F)C(F)(F)F	/	/	/	i	22.4µM*	?
C[C@H](N)C(=O)c1ccccc1	/	/	/	i	112µM*	10.3%[162 µM]
O=C(Nc1ccc(OC(F)(F)F)cc1)c1cccn(Cc2ccccc2Cl)c1=O	i	i	2.4%	i	-3.8%	-12.8%
